These results are taken from PubChem BioAssay (EPA / NIEHS).

Activity calls are given as the source filed them. The calls were made as follows: active = hit-call score of the fitted dose curve at least 0.9, where 1 is the maximum; inactive = score below 0.9.

The AC50 is the midpoint of the concentration-response curve, whichever way the signal moves.

Test [1] is described as follows: ATG_E_Box_CIS: Attagene CIS-FACTORIAL HepG2 Assay for human Enhancer Box (E-box) (AID 2282936). Conditions: HepG2 E-box cis-reporter transcription, actives raise or lower the signal. The gist of the method:
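Transiently transfected HepG2, endogenous TF-driven reporters, 24 h dosing. Readout: RT-PCR plus capillary electrophoresis of fluorescent reporter fragments. Gain or loss of signal fitted bidirectionally against DMSO baseline.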

The nature of test [2]: ATG_M_61_CIS: Attagene CIS-FACTORIAL HepG2 Assay for M61 Transcription Factor (Internal Marker) (AID 2282937). Particulars: HepG2 Attagene CIS-FACTORIAL M61 internal marker reporter; actives raise or lower the signal. In short, it runs like this:
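Transfect HepG2 with MRTUs; dose 24 h; isolate RNA; reverse-transcribe with DNase I treatment; PCR-amplify, FAM-label and cut with HpaI for 2 h at 37 C; resolve by CE. Bidirectional fitting against DMSO.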

Test [3] is described as follows: ATG_M_19_CIS: Attagene CIS-FACTORIAL HepG2 Assay for M19 Transcription Factor (Internal Marker) (AID 2282939). Conditions: HepG2 Attagene CIS-FACTORIAL M19 internal marker reporter; actives raise or lower the signal. The gist of the method: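 Transfect HepG2 with MRTU reporter library → dose chemical, 24 h → isolate total RNA, reverse-transcribe with oligo(dT) → PCR, 6-FAM label, HpaI cut (2 h, 37 C) → capillary electrophoresis. Bidirectional fit vs DMSO.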

The nature of test [4]: ATG_Ets_CIS: Attagene CIS-FACTORIAL HepG2 Assay for human Erythroblast Transformation Specific (ETS) (AID 2282941). Conditions: HepG2 ETS cis-reporter transcription, actives raise or lower the signal. The gist of the method: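 Cis-regulated reporter mRNA induction in HepG2 (transient transfection), 24 h exposure, RT-PCR plus capillary electrophoresis detection; DMSO serves as negative control and baseline.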

Test [5] addresses Hepatocyte nuclear factor 3-beta (Homo sapiens) (UniProt Q9Y261). Briefly: ATG_FoxA2_CIS: Attagene CIS-FACTORIAL HepG2 Assay for human Forkhead box A2 (FOXA2) (AID 2282942). Conditions: HepG2 cis-reporter transcription factor activity, 24 h; actives raise or lower the signal. The gist of the method:
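24 h dosing of HepG2 bearing cis-reporter constructs; mRNA readout by RT-PCR/CE fluorescence; bidirectional fit, DMSO baseline.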

A short description of test [6]: ATG_FoxO_CIS: Attagene CIS-FACTORIAL HepG2 Assay for human Forkhead box O (FoxO) (AID 2282943). Conditions: HepG2 Attagene cis-reporter, FoxO element, mRNA; actives raise or lower the signal. In short, it runs like this:
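Transfected HepG2 reporter cells exposed to test chemical for 24 h; reporter RNA measured by reverse transcription, PCR and fluorescent capillary electrophoresis; curves fitted for increases and decreases against DMSO.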

Test [7] in a line: ATG_GATA_CIS: Attagene CIS-FACTORIAL HepG2 Assay for human GATA Binding Protein (AID 2282944). Particulars: HepG2 GATA cis-element reporter, Attagene multiplex mRNA; actives raise or lower the signal. The gist of the method: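 Transient MRTU transfection, HepG2, 24 h compound exposure. Total RNA → oligo(dT) RT → PCR → 6-FAM primer extension → HpaI cut → CE. Bidirectional fit vs DMSO.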

A short description of test [8]: ATG_GLI_CIS: Attagene CIS-FACTORIAL HepG2 Assay for human Zinc Finger Protein GLI1 (AID 2282945). Particulars: HepG2, Attagene cis-factorial reporter mRNA, GLI element; actives raise or lower the signal. In short, it runs like this:
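Transiently transfected HepG2 cells report endogenous transcription factor activity via cis-element-driven reporter units. After 24 h compound exposure, reporter mRNA was measured by RT-PCR with capillary electrophoresis; bidirectional fitting against DMSO baseline.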

Test [9] in a line: ATG_ERE_CIS: Attagene CIS-FACTORIAL HepG2 Assay for Estrogen Response Element (ERE) (AID 2282940). Conditions: HepG2 ERE cis-reporter, Attagene RNA transcript; actives raise or lower the signal. The gist of the method: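 Transient MRTU transfection of human HepG2; cis-element promoters; 24 h dosing; total RNA → RT (oligo dT) → PCR → 6-FAM primer extension → HpaI digest → CE fluorescence. Bidirectional fit, DMSO baseline.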

Hepatocyte nuclear factor 3-beta (Homo sapiens), sequence (Q9Y261 whole entry, looked up): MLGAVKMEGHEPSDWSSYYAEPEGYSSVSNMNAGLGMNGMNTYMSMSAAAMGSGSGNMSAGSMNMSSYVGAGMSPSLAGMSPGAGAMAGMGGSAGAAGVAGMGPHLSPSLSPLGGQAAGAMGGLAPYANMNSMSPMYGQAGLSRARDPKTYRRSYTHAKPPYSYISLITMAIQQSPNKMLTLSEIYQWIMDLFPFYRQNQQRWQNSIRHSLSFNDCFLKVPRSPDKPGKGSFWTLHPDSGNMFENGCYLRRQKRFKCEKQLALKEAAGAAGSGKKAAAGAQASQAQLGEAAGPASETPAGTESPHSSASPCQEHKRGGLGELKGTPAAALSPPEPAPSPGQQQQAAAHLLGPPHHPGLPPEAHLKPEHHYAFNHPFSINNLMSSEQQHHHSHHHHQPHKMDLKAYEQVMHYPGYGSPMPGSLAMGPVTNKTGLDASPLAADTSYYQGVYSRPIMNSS

Consider `CCCCCCCCCCCCCCN(CCO)CCO`, for which the result in [1], in [2], in [3], in test [4], in test [5] and in test [6] was inactive. In addition, the compound was called inactive in [7] and in test [8].

In the case of `CCOc1ccc(N=Nc2ccc(C=Cc3ccc(N=Nc4ccc(OCC)cc4)cc3S(=O)(=O)O)c(S(=O)(=O)O)c2)cc1`, the result in [1], in test [2], in [3], in [4], in test [5] and in test [6] was inactive. Further, the compound was called inactive in [7] and in test [8].

As to `C#CC(C)(O)CC(C)C` (stereo unspecified), the outcome in test [1], in test [2], in [3], in test [4], in test [5] and in test [6] was inactive. For the same compound, the call in test [7] and in test [8] was inactive.

For `ON=C1CCCCC1`, the outcome in test [1], in test [2], in test [3], in test [4], in test [5] and in [6] was inactive. The call in [7] and in test [8] was inactive.

`Cc1cc(S(=O)(=O)O)ccc1N=Nc1c(O)ccc2ccccc12`: the result in test [1], in [2], in test [3], in test [4], in test [5] and in [6] was inactive. Besides, the call in test [7] and in test [8] was inactive.

For the compound `N[C@@H](Cc1cc(I)c(Oc2cc(I)c(O)c(I)c2)c(I)c1)C(=O)O`, the result in test [1], in test [2], in test [3], in test [4], in [5] and in test [6] was inactive. Further, the outcome in [7] and in [8] was inactive.

As for `COC(=O)c1cccnc1`, the result in test [1], in test [2], in test [3], in [4], in test [5] and in test [6] was inactive. The outcome in [7] and in test [8] was inactive.

On to `CC(=O)O[C@@H]1C[C@@H]2CC[C@@]1(C)C2(C)C`, for which the result in test [1], in test [2], in [3], in [4], in test [5] and in test [7] was inactive. Further, in test [8], the compound was classed as inactive.

In the case of `OCC(O)c1ccccc1` (stereo unspecified), the outcome in test [1], in test [2], in test [3], in [9], in [4] and in test [5] was inactive. In addition, the call in [6], in test [7] and in test [8] was inactive.

As for `CCCC[P+](CCCC)(CCCC)CCCC`, the outcome in test [1], in test [2], in [3], in test [4], in test [5] and in test [6] was inactive. Further, the outcome in test [7] and in test [8] was inactive.

On to `CCCC(O)C(O)CO` (stereo unspecified), for which the outcome in [1], in [2], in test [3], in [4], in [5] and in [6] was inactive. Moreover, the call in [7] and in [8] was inactive.

Consider `COc1cc(C(C)C)ccc1C`, for which the result in test [1], in test [2], in test [3], in [4], in [5] and in test [6] was inactive. For the same compound, the result in test [7] and in test [8] was inactive.

For the compound `CCCCCCCCC=CCCCCCCCC1=NCCN1CCO`, the AC50 in test [1] was 26.7 µM (active); in [4], 126 µM (active); in [5] it was 25.7 µM (active). Also, the compound was classed as inactive in [2], in test [3], in test [6], in test [7] and in test [8].

Regarding `CCNCCO`, the outcome in test [1], in test [2], in test [3], in test [4], in test [5] and in test [6] was inactive. In addition, the call in [7] was inactive.

In the case of `OCC#CCO`, the outcome in test [1], in [2], in test [3], in test [4], in test [5] and in test [7] was inactive. Besides, the outcome in [8] was inactive.

In the case of `CN(C)CCOc1ccc(/C(=C(/CCCl)c2ccccc2)c2ccccc2)cc1`, the result in test [1], in test [2], in test [3], in test [4], in [5] and in test [6] was inactive. In addition, the compound was called inactive in test [7] and in test [8].

For the compound `O=C1NC2NC(=O)NC2N1` (stereo unspecified), the outcome in [1], in test [2], in test [3], in test [4], in [5] and in test [6] was inactive. In addition, the outcome in test [7] and in [8] was inactive.

For `C=C(C)C(=O)OCCOCCOCCOC(=O)C(=C)C`, the outcome in test [1], in test [2], in test [3], in test [4], in test [5] and in test [6] was inactive. Besides, the outcome in test [7] and in test [8] was inactive.

As for `Cc1c(OCC(F)(F)F)ccnc1CS(=O)c1nc2ccccc2[nH]1` (stereo unspecified), the result in test [1], in test [2], in test [3], in test [4], in test [5] and in test [6] was inactive. Besides, the result in test [7] and in [8] was inactive.

Take `CCCCCCCCSCCO`: the outcome in [1], in test [2], in [3], in test [4], in [5] and in test [6] was inactive. In addition, the call in test [7] and in test [8] was inactive.

For the compound `CC1CC(O)CC(C)(C)C1` (stereo unspecified), the result in test [1], in test [2], in test [3], in [4], in [5] and in [6] was inactive. The compound was classed as inactive in test [7] and in test [8].

For the compound `C=CC(=O)OCCC#N`, the result in test [1], in test [2], in test [3], in [5] and in test [7] was inactive. The concentration at half-maximal activity (AC50) in [4] is 35.9 µM (active); in test [8], 145 µM (active).

As for `C=C[Si]1(C)O[Si](C)(C=C)O[Si](C)(C=C)O[Si](C)(C=C)O1` (stereo unspecified), the outcome in [1], in test [2], in [3], in test [4], in test [5] and in test [6] was inactive. For the same compound, the call in test [7] and in test [8] was inactive.

As to `CCOC(=O)C(C#N)=C(c1ccccc1)c1ccccc1`, the outcome in test [1], in test [2], in [3], in [4], in test [5] and in test [6] was inactive. Besides, the outcome in test [7] and in test [8] was inactive.

On to `C=C(C#N)C(=O)OCC`, for which the outcome in test [1], in test [2], in test [3], in test [4], in test [5] and in test [6] was inactive. Further, the result in test [7] and in test [8] was inactive.

For `[Cl][Au]([Cl])[Cl]`, the outcome in [1], in test [2], in test [3], in [4], in test [5] and in [7] was inactive. Besides, in test [8], the outcome was inactive.

For `Cc1occc(=O)c1OC(=O)C(C)C`, the result in [1], in [2], in [3], in test [4], in [5] and in test [6] was inactive. Besides, the outcome in test [7] and in [8] was inactive.

Turning to `CCCCCCCCCCCCCCCC(=O)OC/C=C(C)/C=C/C=C(C)/C=C/C1=C(C)CCCC1(C)C`, the result in test [1], in [2], in [3], in test [4], in [5] and in [7] was inactive. Further, in [8], the compound was called inactive.

On to `FC(F)(F)COCC(F)(F)F`, for which the outcome in test [1], in test [2], in [3], in [4], in [5] and in test [6] was inactive. In test [7], the compound was called inactive.

As for `CC1(C)O[C@@H]2C[C@H]3[C@@H]4CCC5=CC(=O)C=C[C@]5(C)[C@@]4(F)[C@@H](O)C[C@]3(C)[C@]2(C(=O)CO)O1`, the outcome in test [1], in [2], in [3], in test [4], in [5] and in [6] was inactive. Moreover, the outcome in test [7] and in test [8] was inactive.

In the case of `Nc1ccn([C@H]2CS[C@@H](CO)O2)c(=O)n1`, the result in [1], in test [2], in test [3], in test [4], in [5] and in [6] was inactive. Further, the result in [7] and in test [8] was inactive.

For `CCCCSCCCC`, the outcome in test [1], in test [2], in [3], in [4], in test [5] and in test [6] was inactive. Further, the result in [7] and in test [8] was inactive.

Turning to `COC(=O)c1ccc(C)cc1C1=NC(C)(C(C)C)C(=O)N1` (stereo unspecified) (tested in a mixture with another compound), the result in test [1], in [2], in test [3], in [4], in test [5] and in [6] was inactive. Moreover, the result in [7] and in test [8] was inactive.

As for `CC(=O)OCCCc1ccccc1`, the result in [1], in [2], in test [3], in test [4], in test [5] and in [6] was inactive. The call in [7] and in test [8] was inactive.
